Source: PubChem
pPAFAH inh: inhibitors of human plasma PAF acetylhydrolase (pPAFAH). Q13093. recombinant pPAFAH, FP-rhodamine probe fluorescence polarization. inhibition, % at 3.39 µM. actives 1.5% (n = 330,000). AID 463082;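 active = inhibition above the mean inhibition across the screen plus 3 SD, cut at about 25% in these data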;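 also: inhibitors block binding of the rhodamine activity-based probe so polarization drops; 0% = enzyme with DMSO and 100% = wells lacking pPAFAH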
PAFAH1B3 FP inh: PAFAH1B3 (human) inhibition; Q15102; recombinant PAFAH1B3, FP-rhodamine probe, fluorescence polarization; inhibition, % at 3.39 µM; actives 0.28% (n = 340,000); AID 492972;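 active = inhibition above the screen-wide average of all tested compounds plus 3 SD, cut at about 25% in these data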;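 also: 0% = enzyme with DMSO only and 100% = wells lacking PAFAH1B3 protein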
PP1 inh: blocks human PP1-alpha phosphatase, a PP5 counter-screen; P62136; purified PP1alpha, OMFP fluorescence; inhibition, % at 6.7 µM; actives 0.9% (n = 320,000);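 active = inhibition above the mean inhibition of all tested compounds plus 3 SD, computed separately for each screening campaign, cut at about 15% in these data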
PAFAH1B2 FP inh: inhibitors of human PAFAH1B2; AID 492953; actives 1.2% (n = 340,000); P68402; inhibition, % at 3.39 µM; recombinant PAFAH1B2, FP-rhodamine activity probe, fluorescence polarization;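 active = inhibition above the mean of all tested compounds plus 3 SD, cut at about 24% in these data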;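 also: 0% = enzyme with DMSO and 100% = wells lacking PAFAH1B2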
Target sequence (P68402 whole entry, looked up): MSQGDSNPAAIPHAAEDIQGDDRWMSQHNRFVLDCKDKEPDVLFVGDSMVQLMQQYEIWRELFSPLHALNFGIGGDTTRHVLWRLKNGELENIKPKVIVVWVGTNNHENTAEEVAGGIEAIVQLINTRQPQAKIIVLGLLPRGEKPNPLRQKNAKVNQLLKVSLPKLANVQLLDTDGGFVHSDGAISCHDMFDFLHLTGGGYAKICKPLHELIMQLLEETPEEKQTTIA
PP5 primary: PP5 (human) phosphatase inhibition; P53041; purified PP5c, OMFP substrate fluorescence; inhibition, % at 6.7 µM; actives 0.18% (n = 320,000);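 active = inhibition above the campaign's mean inhibition across all tested compounds plus 3 SD, cut at about 9.5% in these data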;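 also: 0% = DMSO only and 100% = 100 µM cantharidin control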
PAFAH2 FP inh: PAFAH2 (human) inhibition; Q99487; recombinant PAFAH2, FP-rhodamine activity probe, fluorescence polarization; inhibition, % at 3.39 µM; actives 0.99% (n = 340,000); AID 492956;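 active = inhibition above the mean over all tested compounds plus 3 SD, cut at about 30% in these data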;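 also: inhibitors block probe labeling of enzyme so polarization drops; 0% = enzyme with DMSO and 100% = wells lacking PAFAH2 protein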
The depositor's hits bear a star; nt = not tested or not shown. Compounds with a hit are over-represented: about 3.4% of the library has one in this group of screens.

SMILES	pPAFAH inh	PAFAH1B3 FP inh	PP1 inh	PAFAH1B2 FP inh	PP5 primary	PAFAH2 FP inh
O=C(CCSc1ccc(Cl)cc1)NC1CCCC1	5	10	1	26*	1	-2
CCN(c1cc(C)cc(C)c1)S(=O)(=O)c1nnc(NC(=O)C(C)(C)C)s1	nt	7	nt	8	nt	5
CN(C)C1CCN(Cc2cc(COCc3ccccc3)c3cccnc3c2O)C1 (stereo not drawn)	25*	17	nt	5	nt	6
O=C(O)c1cccc(N2C(=O)/C(=C/c3ccc(SCc4ccc(Cl)cc4)o3)SC2=S)c1	nt	15	nt	34*	nt	23
Cc1c(C(=O)O)cccc1-n1c(C)cc(/C=C(/C#N)C(=O)NCc2ccccc2)c1C	29*	nt	0	nt	1	nt
COc1ccc(N2CCN(C(=O)c3cn(CC4CCCCC4)nn3)CC2)cc1	28*	-1	2	1	0	9
C[C@H](NC(=O)OCc1ccccc1)C(=O)N[C@@H](Cc1c[nH]c2ccccc12)C(=O)O	0	0	2	25*	3	2
Cc1[nH]c(=O)[nH]c(=O)c1S(=O)(=O)N1CCCC(C(=O)N2CCC(Cc3ccccc3)CC2)C1 (stereo not drawn)	-3	-7	-3	6	0	4
CC(C(=O)N1CCCCC1)N1C(=O)c2ccccc2C1=O (stereo not drawn)	-1	8	-1	-3	1	5
Cc1ccn2c(=O)nc(SCC(=O)c3ccc(Cl)cc3)nc2c1	25*	4	-4	6	-1	6
NCCCC[C@H]1NC(=O)[C@H](CCC(=O)O)NC(=O)c2cc([N+](=O)[O-])cc(I)c2OCC[C@@H](C(N)=O)NC1=O	33*	nt	5	nt	1	nt
Cc1ccc(SCCC(=O)OCC(=O)Nc2ccc(C(N)=O)cc2)cc1	8	1	1	26*	-1	13
N#CC1(NC(=O)COC(=O)c2nc(Cl)ccc2Cl)CCCCC1	8	10	-5	11	0	7
COc1ccc(-c2cc(C(F)F)n3ncc(C(=O)n4ccnc4C)c3n2)cc1	2	5	-3	-1	0	30*
COc1ccc(-c2ccc(-c3nnc(Cc4ccc(OC)c(OC)c4)o3)cc2)cc1	7	2	1	1	3	-1
CCOC(=O)c1cc(-c2ccc(OC)cc2)nn1-c1ccccc1C(=O)O	0	4	17*	-1	-1	3
CCc1c(C)nc2cc(-c3ccc(Cl)cc3)[nH]n2c1=O	9	0	4	2	-1	2
O=C(CSc1nccn1-c1ccc(Cl)cc1)N1CCCc2ccccc21	1	-5	2	25*	1	-2
O=C(O)c1cc(NC(=O)c2ccc(Br)cc2)cc(NC(=O)c2ccc(Br)cc2)c1	-15	-4	7	30*	2	-10
COc1ccc(CCN(C)C(=O)c2ccc(S(=O)(=O)Nc3ccccc3C)cc2)cc1OC	25*	nt	-6	nt	0	nt
COc1ccccc1NC(=O)COC(=O)c1c[nH]c2ccccc12	0	6	0	-1	2	19
CN(C)S(=O)(=O)c1cccc(-c2nnc(-c3ccccc3)o2)c1	4	7	0	-3	3	-8
COc1ccc(C2CC(c3ccccc3)=NN2C(=O)c2cccs2)cc1 (stereo not drawn)	5	6	4	-2	3	-2
CSC(=Nc1ccccc1)C(C#N)c1nc2ccccc2[nH]1 (stereo not drawn)	31*	10	-2	-1	1	3
O=C(COC(=O)/C=C/c1ccc2c(c1)OCO2)Nc1ccc(S(=O)(=O)N2CCCC2)cc1	3	-7	1	-2	0	-8
SMILES	pPAFAH inh	PAFAH1B3 FP inh	PP1 inh	PAFAH1B2 FP inh	PP5 primary	PAFAH2 FP inh
O=C(NCC(=O)N1CCc2ccccc2C1)c1ccccc1Cl	nt	3	nt	1	nt	3
Cc1[nH]nc(-c2ccc(O)cc2O)c1Oc1ccccc1	2	5	4	27*	4	1
Cc1cccc2c1NC(=O)C2(c1ccc(O)cc1)c1ccc(O)cc1	6	0	5	3	3	8
COC(=O)c1cc(S(=O)(=O)NCCc2ccc(C)cc2)c[nH]1	11	2	0	5	2	-1
CCN1C(=O)N(C)C2(c3ccccc3)N(C)C(=O)N(C)C12c1ccccc1 (stereo not drawn)	-3	2	0	38*	1	5
N#Cc1c(NC(=O)C2CC=CCC2C(=O)O)sc2c1CCCCCC2 (stereo not drawn)	-2	4	-1	45*	2	6
